Bioassay records from PubChem BioAssay.
TRPML1 ag = agonists of human TRPML1 channel. TRPML1-expressing cells, Ca2+ dye fluorescence, FDSS. activation, % (no concentration beside the values). actives 0.12% (n = 410,000). AID 624414; in the data active = activation above about 50%; inconclusive = mostly about 30% to 49%
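In this qHTS format, compounds were pin-transferred onto Ca8-dye-loaded TRPML1-DL cells induced with Tet overnight, and intracellular Ca2+ fluorescence was recorded kinetically for 110 s after a 10 s baseline. A subsequent 4uM final 54-4 (EC80) addition followed by a second 110 s read served as the antagonist phase.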
HEK293 tox = cytotoxicity counter-screen for GLP-1 receptor inverse agonists; HEK293 cAMP-luciferase reporter cells, luminescence, 24 h; Potency, µM (top dose mostly 38.3 µM), actives largely listed as inhibitors; actives 0.13% (n = 410,000); AID 624418;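 also: loss of luciferase light is scored as toxicity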
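Compound-treated cells are incubated 24 hr at 37 deg C under 5% CO2 after a 12 hour attachment period, then luciferase detection reagent is added and luminescence is measured following 12 min at room temperature; lowered signal indicates toxicity.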
GLP1R ag = activates the human GLP-1 receptor; P43220; Potency, µM (highest dose often 45.6 µM), actives largely listed as activators; HEK293 GLP-1R CRE-luciferase, luminescence, 4-6 h; cells express a hypersensitive GLP-1R form; actives 0.007% (n = 380,000)
Target sequence (P43220 whole entry, looked up): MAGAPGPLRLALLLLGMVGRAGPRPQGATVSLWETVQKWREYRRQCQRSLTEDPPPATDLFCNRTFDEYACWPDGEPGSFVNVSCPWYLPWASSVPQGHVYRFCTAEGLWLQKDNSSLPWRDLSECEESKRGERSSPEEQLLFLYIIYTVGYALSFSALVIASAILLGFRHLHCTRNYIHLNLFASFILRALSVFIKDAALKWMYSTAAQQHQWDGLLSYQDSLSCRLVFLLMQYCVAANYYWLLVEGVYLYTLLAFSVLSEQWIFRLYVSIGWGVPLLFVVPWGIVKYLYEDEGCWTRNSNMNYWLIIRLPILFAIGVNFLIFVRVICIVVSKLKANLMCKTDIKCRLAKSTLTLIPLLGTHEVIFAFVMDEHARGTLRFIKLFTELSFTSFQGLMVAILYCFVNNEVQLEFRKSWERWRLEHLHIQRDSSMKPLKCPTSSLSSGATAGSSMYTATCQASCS
TRPML1 inh = blocks the human TRPML1 channel; Q9GZU1; TRPML1-inducible cells, Ca2+ dye fluorescence, FDSS; hits give low values; inhibition of EC80 agonist-evoked calcium signal; activity change, negative = inhibition, % (no concentration beside the values); actives 0.02% (n = 390,000); in the data active = activity change below about -50%; inconclusive = between about -30% and that limit;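 also: stimulus is agonist 54-4 at its EC80 concentration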
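Tet-induced TRPML1-DL cells loaded with Ca8 no-wash calcium dye were read kinetically on FDSS. Compound addition was followed by EC80 agonist 54-4 (4 uM final); inhibition was read over 110 s.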
GLP1R inv ag = acts as inverse agonist at human GLP-1 receptor | P43220 | HEK293 GLP-1R CRE-luciferase, luminescence, 24 h; GLP-1R form is constitutively active | Potency, µM (top dose mostly 38.3 µM), most hits filed as inhibitors | actives 1.6% (n = 410,000); also: nearly all actives have a fitted effect of over 55% in size
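Inverse agonism was detected as reduced cAMP-driven luciferase luminescence after 24 h compound treatment. The cells were HEK293 clones expressing constitutively active human GLP-1R with the reporter. Reporter-only and GPR119 cell lines served as counterscreen controls.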
Large screens that a line does not name were inactive. In the library only some 1.8% were active in any assay of this set; here they are far more common. Unless noted, calls follow the shape of the dose curve; as a rule, active = well fitted curve in the direction sought with a large enough effect; inconclusive = small, poorly fitted or top-dose-only effect, or another doubt; inactive = no such curve, though single readings can be large; an effect the other way counts as inactive or inconclusive.

CC(Oc1cccc(Cl)c1)C(=O)Nc1cc(Cl)ccc1N1CCOCC1 (configuration not stated)	GLP1R inv ag 12.6µM
CCCCOc1ccc(C(=O)NCC(=O)N2CC(C)CC(C)C2)cc1 (configuration not stated)	GLP1R inv ag 11.2µM
Cc1ccc(NC(=O)N2CCCC(c3nc(-c4ccc(F)cc4)no3)C2)cc1 (configuration not stated)	HEK293 tox inconclusive, GLP1R inv ag 7.94µM
Cc1ccc(S(=O)(=O)N(C)C)cc1NC(=S)NC(=O)C12CC3CC(CC(C3)C1)C2	GLP1R inv ag inconclusive
CCN(CC)CCNC(C(=O)Nc1cc(C(F)(F)F)ccc1Cl)c1ccccc1 (configuration not stated)	HEK293 tox inconclusive, GLP1R inv ag inconclusive
CCOC(=O)c1cc(-c2ccccc2)n(CCC(=O)Nc2ccc(OC)c(Cl)c2)c1C	GLP1R inv ag inconclusive (no result: GLP1R ag)
COc1ccccc1-c1cc(C(F)(F)F)nc(S(=O)(=O)CCCC(=O)Nc2ccccc2F)n1	none (no result: GLP1R ag)
Cc1ccccc1-c1ccc2c(c1)O[C@@H](CN(C)C(=O)Nc1ccc(C(F)(F)F)cc1)[C@H](C)CN([C@@H](C)CO)S2(=O)=O	GLP1R inv ag 6.31µM
COc1ccc(NC(=O)c2cnn(-c3ccccc3)c2C)cc1	GLP1R inv ag 7.9µM
Cc1ccc(S(=O)(=O)N2CCC(C(=O)Nc3cc(C(F)(F)F)ccc3N3CCOCC3)CC2)cc1C	GLP1R inv ag 13µM
Cc1nc2n(c(=O)c1CCN1CCC(c3noc4cc(F)ccc34)CC1)CCC[C@@H]2O	none (no result: HEK293 tox, TRPML1 inh, GLP1R inv ag)
CCOC(=O)c1cc2c(ccn2C)n1CC(=O)N(Cc1ccccc1)c1ccc(F)cc1	GLP1R inv ag inconclusive
OCCN1CCN(Cc2cc(Cl)c3cccnc3c2O)CC1	HEK293 tox inconclusive, GLP1R inv ag inconclusive
CC1CCCCC1NC(=S)NC(=O)c1cccs1 (configuration not stated)	HEK293 tox inconclusive, GLP1R inv ag 8.9µM
Clc1ccc(Cn2nc(-c3ccccc3)nc2-c2ccccc2)cc1	GLP1R inv ag 7.9µM
COC(=O)c1cn(-c2ccccc2)nc1-c1ccc(OC)cc1	none
Cc1c(C)n(Cc2ccccc2)c2ccc(C(=O)N3CCN(c4ccccc4F)CC3)cc12	GLP1R inv ag inconclusive (no result: GLP1R ag)
CCn1c2ccccc2c2cc(CN3CCN(Cc4cc(OC)c(O)c(OC)c4)CC3)ccc21	GLP1R inv ag 11µM (no result: GLP1R ag)
Cc1noc(C)c1COc1cccc(C(=O)OC(C)C#N)c1 (configuration not stated)	none
CC(=O)N/N=C\c1cccc(OC/C=C/c2ccccc2)c1	GLP1R inv ag 3.5µM
Cc1ccc2c(Sc3ccc(Cl)cc3)c(C(=O)N3CCC(C)CC3)[nH]c2c1	GLP1R inv ag 10µM (no result: GLP1R ag)
O=C(NC1CCCCC1)N1CCN(C(c2ccccc2)c2ccccc2)CC1	GLP1R inv ag 3.98µM
COc1ccc2c(c1)nc(N)n2Cc1ccccc1	none
Cc1ccc(S(=O)(=O)N2CCC(Oc3cccc(C(F)(F)F)c3)CC2)cc1	GLP1R inv ag inconclusive
Cc1ccc(-c2nnc(Nc3ccc(Cl)cc3)c3ccccc23)cc1S(=O)(=O)N1CCOCC1	GLP1R inv ag inconclusive (no result: GLP1R ag)
CCc1ccccc1NC(=O)Cn1nnc2sc3c(c2c1=O)CCC(C(C)(C)C)C3 (configuration not stated)	GLP1R inv ag 11µM (no result: GLP1R ag)
CCOc1ccc(S(=O)(=O)n2cc(-c3ccc(F)cc3)c(N)n2)cc1	GLP1R inv ag inconclusive
CCN(CC)c1ccc(/C=C/c2ccncc2)cc1	none (no result: HEK293 tox, GLP1R ag, TRPML1 inh, GLP1R inv ag)
N#CC(C#N)=C(Nc1ccc(F)cc1)SCc1cccc(Br)c1	GLP1R inv ag 2µM
CC1(C)C2CCC1(C)C(OCCNCCOC(=O)Nc1ccccc1)C2 (configuration not stated)	GLP1R inv ag 11.2µM (no result: TRPML1 ag, TRPML1 inh)
COc1cc(/C=N\NC(=O)CC#N)ccc1OC/C=C/c1ccccc1	GLP1R inv ag 13µM
Cc1cc(-c2ccccc2)nc(Oc2cccc(C(F)(F)F)c2)c1S(C)(=O)=O	GLP1R inv ag 10µM
O=C(Nc1ccccc1F)c1nc(S(=O)(=O)Cc2ccccc2F)ncc1Cl	HEK293 tox inconclusive, GLP1R inv ag 11.2µM (no result: GLP1R ag)
Cn1cccc1/C=N\NC(=O)C1COc2ccc(C(C)(C)C)cc2O1 (configuration not stated)	GLP1R inv ag 10µM
Cc1ccccc1S(=O)(=O)N1[C@@H](c2ccc(Cl)cc2)C(C(=O)O)=CC[C@H]1c1ccc(Cl)cc1	GLP1R inv ag 8.9µM
CCOC(=O)c1cnc(-n2nc(C)cc2C)nc1NCc1ccc2c(c1)OCO2	HEK293 tox inconclusive, GLP1R inv ag 3.55µM
CCOC(=O)c1cnc(-n2nc(C)cc2C)nc1NCCc1ccccc1	HEK293 tox inconclusive, GLP1R inv ag inconclusive
CCOC(=O)N1CCN(C(=O)c2cnn(-c3cccc(F)c3)c2-n2cccc2)CC1	none (no result: GLP1R ag)
CC(=O)c1c(C)[nH]c(C(=O)Nc2nc(-c3ccc(Cl)cc3)cs2)c1C	none
CCN(CC)c1nc(NC2CCN(C)CC2)c2cc(OC)c(OC)cc2n1	none (no result: HEK293 tox, GLP1R ag, TRPML1 inh, GLP1R inv ag)
COc1ccc(N2CCN(CC(O)COc3ccc(C(C)C)c(C)c3)CC2)cc1 (configuration not stated)	HEK293 tox inconclusive, GLP1R inv ag 13µM (no result: GLP1R ag)
CSc1ccc(CCNC(=O)c2c(C)nn(-c3ccc(F)cc3)c2-n2cccc2)cc1	GLP1R inv ag inconclusive
O=C(Nc1cc(S(=O)(=O)N2CCCCC2)ccc1N1CCOCC1)c1ccc(C(F)(F)F)cc1	GLP1R inv ag inconclusive
Cc1ccc(C2C(C=Nc3c(C)n(C)n(-c4ccccc4)c3=O)=C(c3ccccc3)Oc3ccccc32)cc1 (configuration not stated)	GLP1R inv ag 4µM
O=C(Nc1cc(C(F)(F)F)ccc1Cl)C(NCc1ccccc1)c1ccccc1 (configuration not stated)	GLP1R inv ag 3.5µM
C=CCNc1nc(-c2ccccc2)c(C(=O)OCC)cc1C#N	HEK293 tox inconclusive, GLP1R inv ag 5.01µM
COc1cc(OC)c(NC(=O)C2=C(C)C(=O)OC23CCCCCC3)cc1Cl	none (no result: GLP1R ag)
COc1ccc(C(=O)N2c3cc4c(cc3C(C)=CC2(C)C)OCO4)cc1	GLP1R inv ag 7.9µM
Cc1oc(-c2ccccc2)cc1C(=O)Nc1cccc2ccccc12	GLP1R inv ag 10µM
CC(C)(C)NC(=O)C(c1ccccc1)n1c(=O)c(-c2cc3ccccc3[nH]2)nc2ccccc21 (configuration not stated)	GLP1R inv ag inconclusive (no result: TRPML1 ag, GLP1R ag, TRPML1 inh)
CCC(CC)C(=O)Nc1nnc(S(=O)(=O)N2CCCCCC2)s1	GLP1R inv ag 7.9µM
CCCCC(c1nnnn1Cc1ccco1)N1CCN(c2nc3ccccc3s2)CC1 (configuration not stated)	GLP1R inv ag 7.08µM
COc1ccc(NC(=O)c2cn(-c3ccccc3)nc2-c2ccc(C)cc2)cc1	GLP1R inv ag 7.9µM (no result: GLP1R ag)
CC1C(=O)C(C)C(c2cc(Cl)ccc2O)NC1c1cc(Cl)ccc1O (configuration not stated)	HEK293 tox inconclusive, GLP1R inv ag 5.62µM
CCC(C(=O)Nc1cccc(-c2cn3cccnc3n2)c1)c1ccccc1 (configuration not stated)	TRPML1 inh inconclusive (no result: GLP1R ag)
